The values that follow come from PubChem BioAssay AID1259423 (Fisher Drug Discovery Resource Center, 2018).

Among all 270,000 compounds or so, about 410 (0.15%) were called active. This is one part of a sample in which actives are shown more often than they occur. No stated cut-off is given here; in the data, active means activation above about 40%; inactive means the rest, inconclusive results apart.

This test relates to Aedes aegypti neuropeptide Y-like receptor 7 (NPYLR7). Description: agonists of mosquito NPYLR7 receptor, primary screen, cell-based, Aedes aegypti, calcium fluorescence, mosquito biting behavior (AID 1259423).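 Further: 0% = vehicle and 100% = reference agonist at the receptor.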 As to conditions: HEK293T NPYLR7/Galpha15, GCaMP6s calcium fluorescence, at 10 µM, stronger effect = higher value.
Setting [1] is: measured here: Max-Min RFU normalised activation.

As to `Fc1ccccc1-c1noc2c1CN(Cc1cccn1-c1ncccn1)CC2`, the activation is 8.24% (inactive). Also, the activation under setting [1] was determined as 5.36%.

Consider `Cc1ccc(Cl)cc1NC(=O)CN1C(=O)c2ccc([N+](=O)[O-])cc2C1=O`, for which the activation is -3.83% (inactive). Besides, the activation under setting [1] came out at -10.3%.

As to `Cc1nn(C)cc1N1C(=O)c2cccc3c([N+](=O)[O-])ccc(c23)C1=O`, the activation is -4.56% (inactive). For the same compound, under setting [1], the activation was -14.9%.

`COc1ccc(C)c2sc(N(CCCN3CCOCC3)C(=O)c3ccc([N+](=O)[O-])cc3)nc12`: the activation is -0.485% (inactive). For the same compound, the activation under setting [1] was -6.29%.

For `O=C(Nc1cccc(Cl)c1)c1cn(CC2CCCO2)cc2c(=O)n(-c3ccccc3)nc1-2` (configuration not stated), the activation was 6.66% (inactive). For the same compound, under setting [1], the activation stood at 6.45%.

Consider `CCN(CC)c1onc(-c2ccc(F)cc2)c1CN(CCOC)C(=O)Cc1ccccc1`, for which the activation is 15% (inactive). For the same compound, the activation under setting [1] was 16.6%.

With `CN(Cc1ccccc1)C1(C(=O)NCC2COCCO2)Cc2ccccc2C1` (configuration not stated), the activation is 2.27% (inactive). Moreover, under setting [1], the activation was determined as -0.863%.

In the case of `Cc1c(-c2ccccc2)c(=O)oc2c3c(ccc12)OCN(Cc1cccnc1)C3`, the activation is -8.96% (inactive). Also, the activation under setting [1] turned out to be -15.9%.

On to `CC(=O)N[C@H]1C[C@@H](c2c(C)nc3sccn23)O[C@@H](C2CCCCC2)C1`, for which the activation is 19.4% (inactive). Besides, under setting [1], the activation came to 3.2%.

In the case of `C=C(C)Cn1c(C2CC(=O)N(c3ccccc3CC)C2)nc2ccccc21` (configuration not stated), the activation is -1.84% (inactive). Also, the activation under setting [1] was 23.5%.

Take `O=P1(Nc2cc(C(F)(F)F)ccc2Cl)C=C(c2ccccc2)OC(c2ccccc2)=C1`: the activation is 52.5% (active). The activation under setting [1] was 88.3%.

`O=C(O)c1[nH]ncc1CN1CCCC(c2[nH]ncc2Cc2ccccc2)C1` (configuration not stated): the activation is 2.78% (inactive). Also, the activation under setting [1] was 3.74%.

As for `Nc1ccc2c3c(cccc13)C(=O)NC2=O`, the activation is 147% (active). Also, under setting [1], the activation worked out at 136%.

On to `COCCN(CC(=O)N1CCc2sccc2C1c1ccccc1)C(=O)COCc1ccccc1` (configuration not stated), for which the activation was 1.27% (inactive). Besides, under setting [1], the activation came out at 4.39%.

Consider `CC1CNC(=O)CCN1Cc1ccc2cccc(Cl)c2n1` (configuration not stated), for which the activation was 8.75% (inactive). The activation under setting [1] is 6.16%.

For the compound `O=C(Nc1ccc(C(F)(F)F)cc1)C1CCCN(c2ccc(-c3ccco3)nn2)C1` (configuration not stated), the activation was -4.36% (inactive). Besides, the activation under setting [1] was determined as -8.71%.
